# The source made the active and inactive calls.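 How the source made its calls, unless noted: active means compound that reduces growth-factor-driven endothelial tube area in a mixed cell culture, no cutoff stated; inactive means the rest.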
# Experiments:
# [1] = Wnt pathway potentiators raising nuclear beta-catenin – imaging, WNT3A-conditioned medium, mouse C2C12, NPC library, primary screen (AID 1117326; in the data active means nuclear beta-catenin stimulation mostly above about 4.2%, no sharp cut-off; inactive means mostly below about 10%; further: reference of the scale not given here); conditions: stronger effect = higher value
# [2] = stimulators of insulin release from INS-1E, primary screen, cell-based, 5 mM glucose, NPC library (AID 1117329;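 active means compound raises insulin release from rat beta cells at 5 mM glucose, no numeric limit stated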; further: reference of the scale not given here); conditions: rat INS-1E insulin secretion, at 10 µM, stronger effect = higher value
# [3] = growth inhibition of GSK3B-pretreated HCT116 cells – cell-based, CellTiter-Glo, 0.2 to 20 µM (AID 1117336;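 active means compounds lowering colon cancer cell viability after pretreatment blocking the GSK3B kinase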); conditions: HCT116 viability after GSK3B inhibitor, at 20 µM, stronger effect = higher value
# [4] = inhibition of endothelial tube formation, primary screen, imaging, VEGF stimulated, CD31 staining, tube area, NPC library (AID 1117340); conditions: VEGF-stimulated ADSC/ECFC co-culture, at 10 µM, stronger effect = higher value
# [5] = GLP1 release stimulators, primary, NCI-H716, NPC library (AID 1117341;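 active means compound raises GLP1 secretion from the human gut endocrine cells, with no numeric limit stated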; further: reference of the scale not given here); conditions: NCI-H716 cells, at 10 µM, stronger effect = higher value
# [6] = HCT116 colon cancer cell growth inhibition, primary screen, CellTiter-Glo luminescence, NPC library (AID 1117342;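 active means compounds that lower survival of HCT116 colon cancer cells in the luminescence readout, no numeric limit stated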); conditions: at 20 µM (top of the series)
# [7] = reduced SW480 viability measured with CellTiter-Glo, NPC library, primary (AID 1117343;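 active means compounds that lower viability of the colon cancer cells in the luminescence readout, with no numeric limit stated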); conditions: CellTiter-Glo luminescence; at 20 µM (top of the series)
# [8] = NPC library primary testing for decreased DLD-1 cell viability via CellTiter-Glo (AID 1117346;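 active means compounds that lower survival of DLD-1 colon cancer cells in the luminescence readout, no cutoff given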); conditions: DLD-1 viability, CellTiter-Glo luminescence; at 20 µM (top of the series)
Structure (SMILES),nuclear beta-catenin stimulation ([1]; at 10 µM),"nuclear beta-catenin stimulation ([1]; stimulation, at 2 µM)",insulin secretion stimulation [2],viability decrease [3],tube area decrease [4],GLP1 secretion stimulation [5],inhibition of viability [6],viability decrease (inhibition) [7],viability decrease (inhibition) [8]
Nc1ccc2c(c1)CN1C(=O)c3ccccc3C1=N2,3.6% (inactive),-0.3%,4.2% (inactive),44.4% (inactive),44.6% (active),2% (inactive),13.1% (inactive),79.4% (active),28.1% (inactive)
CCOC(=O)Cn1cccc1-c1nc(-c2ccc(OC)cc2)c(-c2ccc(OC)cc2)s1,-0.6% (inactive),-1.4%,1.9% (inactive),35.5% (inactive),6.7% (inactive),-0.1% (inactive),46% (inactive),88.2% (active),77.5% (active)
O=S(O)CO,2.1% (inactive),0.9%,0.6% (inactive),-7.1% (inactive),9.9% (inactive),-1.1% (inactive),-0.4% (inactive),-0.9% (inactive),2.7% (inactive)
C[C@H](N)C(=O)N[C@@H](C)C(=O)NC1[C@H]2CN(c3nc4c(cc3F)c(=O)c(C(=O)O)cn4-c3ccc(F)cc3F)C[C@@H]12 (stereo partly drawn),0.2% (inactive),-2.1%,3.4% (inactive),80.7% (active),1.8% (inactive),0.7% (inactive),27.2% (inactive),2.9% (inactive),-9.3% (inactive)
COc1cc([C@@H]2c3cc4c(cc3[C@@H](O[C@@H]3O[C@@H]5CO[C@@H](C)O[C@@H]5[C@H](O)[C@@H]3O)[C@H]3COC(=O)[C@H]23)OCO4)cc(OC)c1O,44.6% (active),18.8%,1.2% (inactive),21.9% (inactive),104% (active),0.6% (inactive),53.9% (active),73.1% (active),49.6% (inactive)
O=C(O)c1ccccc1S,4.7% (inactive),-1.3%,-0.1% (inactive),1% (inactive),13.4% (inactive),-1.4% (inactive),2.1% (inactive),31.6% (inactive),-3.4% (inactive)
O=C(OCC1(COC(=O)c2cccnc2)CCCC(COC(=O)c2cccnc2)(COC(=O)c2cccnc2)C1O)c1cccnc1,-1.3% (inactive),-0.2%,7.7% (inactive),-3.6% (inactive),-7.3% (inactive),-3.3% (inactive),9.9% (inactive),-3.1% (inactive),-3.1% (inactive)
COc1ccc2nc(NC(=O)Nc3ccccc3)sc2c1,0.5% (inactive),0%,1.3% (inactive),11.7% (inactive),2.4% (inactive),-1.4% (inactive),43% (inactive),-1.6% (inactive),24% (inactive)
NC(=S)N/N=C/c1cccnc1,0.4% (inactive),0.5%,-0.8% (inactive),0.7% (inactive),-13.5% (inactive),1.9% (inactive),-8.9% (inactive),38.7% (inactive),1.65% (inactive)
O=[N+]([O-])c1nccn1CO[C@@H](CO)[C@H](O)CO,-0.2% (inactive),-0.8%,1.45% (inactive),40% (inactive),-13.2% (inactive),-3.1% (inactive),7.6% (inactive),2.3% (inactive),-5.8% (inactive)
O=Cc1ccccc1C=O,-0.8% (inactive),0.2%,-0.6% (inactive),1.65% (inactive),9.9% (inactive),2.6% (inactive),-1.7% (inactive),12.2% (inactive),-1.7% (inactive)
CCCc1ncc(C(=O)O)s1,-1.1% (inactive),-1.2%,4.2% (inactive),-8.2% (inactive),9.7% (inactive),-5.4% (inactive),5.1% (inactive),2.1% (inactive),-6.8% (inactive)
CC(C)=CCC/C(C)=C/CC/C(C)=C/C(=O)OCC(=O)[C@@]1(O)CC[C@H]2[C@@H]3CCC4=CC(=O)C=C[C@]4(C)[C@H]3[C@@H](O)C[C@@]21C,-1% (inactive),0%,-2% (inactive),92.3% (active),107% (active),-0.8% (inactive),98.2% (active),86.2% (active),88.5% (active)
CCCC(CCC)(C(=O)OCC)C(=O)OCC,-1.3% (inactive),-2.9%,2.1% (inactive),11.4% (inactive),-3.8% (inactive),3.5% (inactive),12.2% (inactive),1.4% (inactive),-4.9% (inactive)
Cc1cc(O)c(C(C)C)cc1Cl,-0.5% (inactive),1.2%,-0.9% (inactive),36.1% (inactive),-10.5% (inactive),29.3% (active),-9.5% (inactive),22% (inactive),19.5% (inactive)
O=C(/C=C/c1ccccc1)NCCO,1.1% (inactive),1.4%,-2.3% (inactive),-9.8% (inactive),26.7% (inactive),-1.5% (inactive),12.9% (inactive),-3.5% (inactive),-16.4% (inactive)

Structure (SMILES),nuclear beta-catenin stimulation ([1]; at 10 µM),"nuclear beta-catenin stimulation ([1]; stimulation, at 2 µM)",insulin secretion stimulation [2],viability decrease [3],tube area decrease [4],GLP1 secretion stimulation [5],inhibition of viability [6],viability decrease (inhibition) [7],viability decrease (inhibition) [8]
CCCCS(=O)(=O)N[C@@H](Cc1ccc(OCCCCC2CCNCC2)cc1)C(=O)O,1.1% (inactive),-1.6%,0.7% (inactive),96.5% (active),-5.9% (inactive),5.3% (inactive),72.5% (active),64.5% (active),50.1% (active)
COc1ccc(CC2c3cc(OC)c(OC)cc3CCN2CCC(=O)OCCCCCOC(=O)CCN2CCc3cc(OC)c(OC)cc3C2Cc2ccc(OC)c(OC)c2)cc1OC (stereo not drawn),-1.1% (inactive),0.5%,2.2% (inactive),-6.9% (inactive),-3.5% (inactive),-3.9% (inactive),-6.4% (inactive),39.7% (inactive),-10.6% (inactive)
CC(=O)N/N=C/c1ccc([N+](=O)[O-])o1,9.9% (inactive),-0.2%,-3.3% (inactive),16.4% (inactive),20.9% (inactive),5.7% (inactive),9% (inactive),104% (active),80.5% (active)
C=C(C)C(=O)OCC(O)CO (stereo not drawn),7.5% (inactive),28.1%,2.7% (inactive),3% (inactive),-13.7% (inactive),-1.4% (inactive),1.9% (inactive),-10.3% (inactive),20.3% (inactive)
C[C@@H](O)[C@H]1C(=O)N2C(C(=O)O)=C([C@H]3CCCO3)S[C@H]12,0.5% (inactive),0.5%,-1.8% (inactive),13.8% (inactive),-11.6% (inactive),1.1% (inactive),3.4% (inactive),34.6% (inactive),11.2% (inactive)
CCCCCCCCCCCCCCNCCO,10.8% (inactive),10.6%,-1.5% (inactive),62.8% (active),103% (active),34.8% (active),32.6% (inactive),121% (active),103% (active)
Cc1c(C(=O)NCCO)[n+](=O)c2ccccc2n1[O-],5% (inactive),3%,-1.6% (inactive),-6.4% (inactive),14% (inactive),-0.4% (inactive),0.3% (inactive),-17.1% (inactive),-6.2% (inactive)
O=C(O)Cc1csc(-c2ccc(Cl)cc2)n1,-0.7% (inactive),-0.2%,0.4% (inactive),-4.4% (inactive),0.8% (inactive),-2.9% (inactive),-9.9% (inactive),-3.2% (inactive),-11% (inactive)
Cc1ccc(O)c2ncccc12,30.3% (inactive),2.4%,-2% (inactive),16.6% (inactive),5.7% (inactive),2.8% (inactive),33% (inactive),27% (inactive),4.9% (inactive)
CC(C)(C)c1ccc(C(=O)CCCCl)cc1,-0.1% (inactive),0.6%,3.7% (inactive),-2.4% (inactive),20.9% (inactive),-3.6% (inactive),10.3% (inactive),-21.3% (inactive),0.9% (inactive)
Cc1ccccc1N=Nc1ccc(N=Nc2c(O)ccc3ccccc23)c(C)c1,4.6% (inactive),5.4%,1.7% (inactive),2.6% (inactive),38.9% (inactive),-8.5% (inactive),6.3% (inactive),17.9% (inactive),15.4% (inactive)
Nc1nc(-c2ccccc2)c(Br)c(=O)[nH]1,3.6% (inactive),2.1%,-0.7% (inactive),-50.3% (inactive),17% (inactive),3.9% (inactive),-10.9% (inactive),11.9% (inactive),0.7% (inactive)
O=P(O)(O)OCC(O)CO (stereo not drawn),0.5% (inactive),0.5%,-2.1% (inactive),4.35% (inactive),-14.2% (inactive),0.6% (inactive),9.3% (inactive),23.1% (inactive),18.2% (inactive)
O=C(NN1CCCC1)NS(=O)(=O)c1ccc(Cl)cc1,-0.5% (inactive),-0.1%,33.9% (active),-3.1% (inactive),7% (inactive),-1.1% (inactive),14.2% (inactive),0% (inactive),-2.8% (inactive)
CCCCCOc1ccccc1/C(=C\SC)n1ccnc1,0.8% (inactive),-0.3%,3.4% (inactive),-71.1% (inactive),30.4% (inactive),3.8% (inactive),61.1% (active),79.6% (active),99.5% (active)
CN1CCC(N(Cc2cccs2)c2ccccc2)CC1,-0.3% (inactive),5.8%,26.2% (active),53.9% (active),-3.7% (inactive),10% (inactive),49.3% (inactive),72.8% (active),13.1% (inactive)

# — PubChem BioAssay
